Laboratory results as given in the supplement of paper PMC11732987, “Enantioselective OTUD7B fragment discovery through chemoproteomics screening and high-throughput optimisation” (Communications Chemistry, 2025).

Key:
Test in all cases: log2 ratio of Biotin-Ahx-Ub-VS probe labelling (compound/DMSO); higher = less target engagement, active = hit call of the paper (q ≤ 0.05, log2 ratio ≤ -1)
Conditions in all cases: treatment time: 3 h
[1] = compound: CCC1N(CCc2sccc12)C(=O)CCl
How it was run: (§1)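 HEK293T lysate (495 µg per sample, in Tris/CHAPS/IGEPAL buffer with protease inhibitors) was exposed in triplicate to compound at 50 or 200 µM, or to DMSO, for 3 h, then to Biotin-Ahx-Ub-VS (0.5 µM final) for 1 h. The labelled DUBs were enriched on NeutrAvidin, digested with LysC and trypsin, and analysed by diaPASEF LC-MS/MS. Average base-two log ratios of compound over DMSO came from median-normalised label-free quantities by unpaired t-test. Only proteins with at least 2 unique peptides were used.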

[2] = compound: CN1c2ccccc2C(CS1(=O)=O)NC(=O)CCl
How it was run: as §1

[3] = compound: Cl.ClCC(=O)N1CCc2ncncc2C1
How it was run: as §1

[4] = compound: Cl.Cn1ncc2C(CCCc12)NC(=O)CCl
How it was run: as §1

[5] = compound: ClCC(=O)NC1CCOc2ccccc12
How it was run: as §1

[6] = compound: ClCC(=O)NC1CCCc2ccccc12
How it was run: (§2)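 In triplicate, 495 µg portions of HEK293T lysate in Tris/CHAPS/IGEPAL buffer with protease inhibitors received compound across a concentration series or vehicle for 3 h, followed by 1 h with 0.5 µM final Biotin-Ahx-Ub-VS. After NeutrAvidin enrichment and LysC/trypsin digestion, the labelled deubiquitinases were measured by diaPASEF LC-MS/MS and quantified label-free in Spectronaut with global-median normalisation. Each value is an average compound-to-vehicle ratio from an unpaired t-test, expressed as log2 and restricted to proteins having two or more unique peptides.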

[7] = compound: ClCC(=O)N[C@@H]1CCCc2ccccc12
How it was run: as §2

[8] = compound: ClCC(=O)N[C@H]1CCCc2ccccc12
How it was run: as §2

[9] = compound: CCC1N(CCc2cc(OC)c(Cl)cc12)C(=O)CCl
How it was run: as §1

[10] = compound: CCCC1N(CCc2cc(OC)c(OC)cc12)C(=O)CCl
How it was run: as §1

Measured: log2 ratio of Biotin-Ahx-Ub-VS probe labelling

UCHL5 (UniProt Q9Y5K5)
Chain of UniProt Q9Y5K5 (Q9Y5K5 whole entry): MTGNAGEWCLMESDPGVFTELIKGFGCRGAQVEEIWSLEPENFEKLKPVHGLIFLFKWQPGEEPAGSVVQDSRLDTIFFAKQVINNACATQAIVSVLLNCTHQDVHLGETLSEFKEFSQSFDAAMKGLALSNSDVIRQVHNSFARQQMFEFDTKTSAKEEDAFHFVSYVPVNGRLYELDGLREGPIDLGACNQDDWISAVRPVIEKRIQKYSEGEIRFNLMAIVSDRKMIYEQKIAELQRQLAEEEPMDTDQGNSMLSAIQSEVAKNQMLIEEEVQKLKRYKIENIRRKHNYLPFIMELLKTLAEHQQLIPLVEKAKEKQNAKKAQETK
inactive: [1]; compound concentration: 50uM -0.261 | [1]; compound concentration: 200uM -0.413 | [2]; compound concentration: 50uM -0.312 | [2]; compound concentration: 200uM -0.412 | [3]; compound concentration: 50uM -0.053 | [3]; compound concentration: 200uM -0.389 | [4]; compound concentration: 50uM 0.0591 | [4]; compound concentration: 200uM -0.0343 | [5]; compound concentration: 50uM -0.0586 | [5]; compound concentration: 200uM -0.0877 | [6]; compound concentration: 0.78uM -0.151 | [6]; compound concentration: 1.56uM -0.0693 | [6]; compound concentration: 3.13uM -0.187 | [6]; compound concentration: 6.25uM -0.075 | [6]; compound concentration: 12.5uM -0.156 | [6]; compound concentration: 25uM -0.346 | [6]; compound concentration: 50uM -0.111 | [6]; compound concentration: 100uM -0.166 | [6]; compound concentration: 200uM -0.211 | [7]; compound concentration: 0.78uM -0.425 | [7]; compound concentration: 1.56uM -0.183 | [7]; compound concentration: 3.13uM -0.22 | [7]; compound concentration: 6.25uM -0.255 | [7]; compound concentration: 12.5uM -0.281 | [7]; compound concentration: 25uM -0.176 | [7]; compound concentration: 50uM -0.209 | [7]; compound concentration: 100uM -0.17 | [7]; compound concentration: 200uM -0.35 | [8]; compound concentration: 0.78uM -0.162 | [8]; compound concentration: 1.56uM -0.217 | [8]; compound concentration: 3.13uM -0.188 | [8]; compound concentration: 6.25uM 0.0176 | [8]; compound concentration: 12.5uM -0.23 | [8]; compound concentration: 25uM -0.161 | [8]; compound concentration: 50uM -0.0913 | [8]; compound concentration: 100uM -0.178 | [8]; compound concentration: 200uM -0.266 | [9]; compound concentration: 50uM -0.0479 | [9]; compound concentration: 200uM -0.725 | [10]; compound concentration: 50uM -0.464 | [10]; compound concentration: 200uM -0.644

USP7 (UniProt Q93009)
Chain of UniProt Q93009 (Q93009 whole entry, looked up): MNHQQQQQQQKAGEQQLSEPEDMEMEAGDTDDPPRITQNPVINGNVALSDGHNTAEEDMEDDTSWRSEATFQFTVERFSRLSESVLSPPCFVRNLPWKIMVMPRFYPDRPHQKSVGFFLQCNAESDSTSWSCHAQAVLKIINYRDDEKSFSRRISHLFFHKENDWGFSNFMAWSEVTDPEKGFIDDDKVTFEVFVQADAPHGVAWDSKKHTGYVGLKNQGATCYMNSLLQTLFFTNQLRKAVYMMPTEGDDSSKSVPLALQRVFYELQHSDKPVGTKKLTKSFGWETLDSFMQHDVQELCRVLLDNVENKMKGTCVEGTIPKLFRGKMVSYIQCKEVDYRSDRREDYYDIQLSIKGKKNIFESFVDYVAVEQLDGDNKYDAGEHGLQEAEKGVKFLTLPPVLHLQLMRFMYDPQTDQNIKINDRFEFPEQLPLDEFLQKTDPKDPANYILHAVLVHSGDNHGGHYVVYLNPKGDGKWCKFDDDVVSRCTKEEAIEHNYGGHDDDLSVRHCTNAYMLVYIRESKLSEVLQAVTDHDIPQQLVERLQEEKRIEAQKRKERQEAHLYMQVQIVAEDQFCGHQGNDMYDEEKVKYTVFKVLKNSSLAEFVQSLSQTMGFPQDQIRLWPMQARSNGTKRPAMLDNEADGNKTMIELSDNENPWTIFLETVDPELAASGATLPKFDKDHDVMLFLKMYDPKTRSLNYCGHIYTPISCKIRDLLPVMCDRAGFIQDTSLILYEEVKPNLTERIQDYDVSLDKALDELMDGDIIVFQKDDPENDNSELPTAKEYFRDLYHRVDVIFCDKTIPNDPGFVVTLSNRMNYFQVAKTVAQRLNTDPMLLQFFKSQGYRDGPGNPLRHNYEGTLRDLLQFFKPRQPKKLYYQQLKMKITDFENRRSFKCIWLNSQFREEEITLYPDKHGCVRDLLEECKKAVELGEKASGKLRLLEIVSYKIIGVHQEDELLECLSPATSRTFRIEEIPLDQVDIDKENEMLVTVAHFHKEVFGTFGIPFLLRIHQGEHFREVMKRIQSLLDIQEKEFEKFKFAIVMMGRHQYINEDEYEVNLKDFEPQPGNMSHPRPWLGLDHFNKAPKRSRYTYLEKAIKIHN
active: [1]; compound concentration: 200uM -1.24 | [9]; compound concentration: 200uM -1.17 | [10]; compound concentration: 200uM -1.18
inactive: [1]; compound concentration: 50uM -0.421 | [2]; compound concentration: 50uM -0.133 | [2]; compound concentration: 200uM -0.121 | [3]; compound concentration: 50uM -0.0285 | [3]; compound concentration: 200uM -0.558 | [4]; compound concentration: 50uM 0.09 | [4]; compound concentration: 200uM -0.0475 | [5]; compound concentration: 50uM -0.0159 | [5]; compound concentration: 200uM -0.18 | [6]; compound concentration: 0.78uM -0.0291 | [6]; compound concentration: 1.56uM 0.0294 | [6]; compound concentration: 3.13uM -0.0887 | [6]; compound concentration: 6.25uM -0.0846 | [6]; compound concentration: 12.5uM -0.0893 | [6]; compound concentration: 25uM -0.157 | [6]; compound concentration: 50uM -0.0846 | [6]; compound concentration: 100uM -0.00996 | [6]; compound concentration: 200uM -0.173 | [7]; compound concentration: 0.78uM -0.245 | [7]; compound concentration: 1.56uM -0.104 | [7]; compound concentration: 3.13uM -0.126 | [7]; compound concentration: 6.25uM -0.0886 | [7]; compound concentration: 12.5uM -0.122 | [7]; compound concentration: 25uM -0.125 | [7]; compound concentration: 50uM -0.161 | [7]; compound concentration: 100uM -0.145 | [7]; compound concentration: 200uM -0.261 | [8]; compound concentration: 0.78uM -0.0919 | [8]; compound concentration: 1.56uM -0.155 | [8]; compound concentration: 3.13uM -0.109 | [8]; compound concentration: 6.25uM 0.00463 | [8]; compound concentration: 12.5uM -0.0828 | [8]; compound concentration: 25uM -0.0804 | [8]; compound concentration: 50uM -0.017 | [8]; compound concentration: 100uM -0.124 | [8]; compound concentration: 200uM -0.255 | [9]; compound concentration: 50uM -0.321 | [10]; compound concentration: 50uM -0.397
